According to PubChem BioAssay (Tox21):
Several values for one entry are separate records, joined by “and”; a condition that tells them apart may be missing. Identical values can stand only once. Inconclusive results are not listed. A call without a number means that no potency is given here. Activity calls are given as the source filed them. Unless noted, the call rests on the fitted dose curve; in most records, active means well fitted curve in the direction sought with a large enough effect in the repeat runs; inconclusive means weak or mixed curves; inactive means no such curve, though single readings can be large; an effect the other way counts as inactive or inconclusive.

What was measured:
[1] = qHTS assay for small molecules that induce genotoxicity in human embryonic kidney cells expressing luciferase-tagged ATAD5 (AID 651632); further: nearly all actives have a fitted effect of over 15% in size
Procedure, shortened: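 Quantitative HTS in HEK293T expressing luciferase-tagged ATAD5, whose levels rise upon DNA damage. Exposure ran 16 hr at 37C and 5% CO2, with luminescence read 30 min after Amplite addition at room temperature.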

[2] = qHTS assay for small molecules that induce genotoxicity in human embryonic kidney cells expressing luciferase-tagged ATAD5 - cell viability (AID 651634; calls by dose curve; further: nearly all actives have a fitted effect of over 25% in size)
Procedure, shortened: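 After 15.5 hr incubation with compound at 37C, 5% CO2, HEK293T ATAD5-luciferase cells received CellTiter-Fluor reagent; fluorescence intensity was quantified following 30 min at 37C.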

[3] = qHTS assay for small molecule disruptors of the mitochondrial membrane potential - cell viability (AID 720634; calls by dose curve;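 further: human HepG2 liver cancer cells; series mostly up to about 83 µM; nearly all actives have a fitted effect of over 20% in size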)
Procedure, shortened: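 ATP-based luminescent viability readout (CellTiter-Glo, 30 min, room temperature) in HepG2 cells multiplexed with the m-MPI membrane potential dye; compound exposure lasted 1 hr at 37 C.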

[4] = qHTS assay for small molecule disruptors of the mitochondrial membrane potential (AID 720635); further: potency means the concentration at half of the fitted maximal effect
Procedure, shortened: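 HepG2 cells exposed to compound 1 hr at 37C, then Mito-MPS dye 30 min. Ratio read of aggregate (540/590 nm) versus monomer (490/535 nm) fluorescence.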

[5] = qHTS assay to test for compound auto fluorescence at 590 nm (red) in HepG2 cells (AID 720674)
Procedure, shortened: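 Seeding: 2,000 HepG2 cells/well, MEM/10% FBS, overnight 37 C. Dosing: compound vs DMSO. Incubation: 1 hr, 37 C, 5% CO2. Read: fluorescence 540 ex/590 em, Rose Bengal sodium as red reference.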

[6] = qHTS assay to test for compound auto fluorescence at 535 nm (green) in HepG2 cells (AID 720675)
[7] = qHTS assay to test for compound auto fluorescence at 460 nm (blue) in HEK293 cells (AID 720678)
Procedure, shortened: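 After cell attachment (4-5 hr, 37C), compounds were pinned onto HEK293 monolayers in 10% dialyzed FBS medium. The blue channel (405/460 nm) was read following overnight culture. Equivalency was calculated against triamterene.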

[8] = qHTS assay to test for compound auto fluorescence at 590 nm (red) in HEK293 cells (AID 720679)
Procedure, shortened: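 Plates of HEK293 cells (10% dialyzed FBS) are treated with 23 nL compound or DMSO vehicle after a 4-5 hr attachment period, incubated overnight at 37C, and read for red fluorescence at 540/590nm.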

[9] = qHTS assay to test for compound auto fluorescence at 535 nm (green) in HEK293 cells (AID 720680)
[10] = qHTS assay to test for compound auto fluorescence at 460 nm (blue) in HEK293 cell free culture (AID 720681)
Procedure, shortened: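 Compounds were added to cell-free DMEM with 10% FBS and fluorescence read directly. The blue channel used 405 nm excitation and 460 nm emission, with triamterene as the reference fluorophore.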

[11] = qHTS assay to test for compound auto fluorescence at 590 nm (red) in HEK293 cell free culture (AID 720683)
Procedure, shortened: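 Cell-free wells of DMEM with 10% FBS received compound, and intrinsic fluorescence was read at excitation/emission 540/590 nm. Values expressed as equivalence to Rose Bengal sodium.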

[12] = qHTS assay to test for compound auto fluorescence at 590 nm (red) in HepG2 cell free culture (AID 720684)
Procedure, shortened: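 Rose Bengal sodium served as the reference for red signal. Test compounds were dispensed into serum-containing MEM (10% FBS) without cells, and plates were read at 540/590 nm.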

[13] = qHTS assay to test for compound auto fluorescence at 460 nm (blue) in HepG2 cell free culture (AID 720685)
Procedure, shortened: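 Cell-free plates of MEM plus 10% FBS received 23 nL compound or DMSO vehicle; blue-channel (405/460 nm) intensity scored against triamterene as reference fluorophore.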

[14] = qHTS assay to test for compound auto fluorescence at 535 nm (green) in HepG2 cell free culture (AID 720686)
[15] = qHTS assay to test for compound auto fluorescence at 460 nm (blue) in HepG2 cells (AID 720687)
Procedure, shortened: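 HepG2 cells in MEM with 10% FBS, attached overnight at 37 C, were exposed to compound or DMSO for 1 hr at 37 C, 5% CO2. Blue fluorescence was read at 405/460 nm, with triamterene as reference fluorophore.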

[16] = target: Glucocorticoid receptor (Homo sapiens) (UniProt P04150); assay: qHTS assay to identify small molecule agonists of the glucocorticoid receptor (GR) signaling pathway (AID 720691; active means well fitted activation curve with a large enough effect in the signal ratio in the repeat runs, not every such curve was filed as active; the % refers to the signal ratio)
Glucocorticoid receptor (Homo sapiens), sequence (P04150 whole entry, looked up): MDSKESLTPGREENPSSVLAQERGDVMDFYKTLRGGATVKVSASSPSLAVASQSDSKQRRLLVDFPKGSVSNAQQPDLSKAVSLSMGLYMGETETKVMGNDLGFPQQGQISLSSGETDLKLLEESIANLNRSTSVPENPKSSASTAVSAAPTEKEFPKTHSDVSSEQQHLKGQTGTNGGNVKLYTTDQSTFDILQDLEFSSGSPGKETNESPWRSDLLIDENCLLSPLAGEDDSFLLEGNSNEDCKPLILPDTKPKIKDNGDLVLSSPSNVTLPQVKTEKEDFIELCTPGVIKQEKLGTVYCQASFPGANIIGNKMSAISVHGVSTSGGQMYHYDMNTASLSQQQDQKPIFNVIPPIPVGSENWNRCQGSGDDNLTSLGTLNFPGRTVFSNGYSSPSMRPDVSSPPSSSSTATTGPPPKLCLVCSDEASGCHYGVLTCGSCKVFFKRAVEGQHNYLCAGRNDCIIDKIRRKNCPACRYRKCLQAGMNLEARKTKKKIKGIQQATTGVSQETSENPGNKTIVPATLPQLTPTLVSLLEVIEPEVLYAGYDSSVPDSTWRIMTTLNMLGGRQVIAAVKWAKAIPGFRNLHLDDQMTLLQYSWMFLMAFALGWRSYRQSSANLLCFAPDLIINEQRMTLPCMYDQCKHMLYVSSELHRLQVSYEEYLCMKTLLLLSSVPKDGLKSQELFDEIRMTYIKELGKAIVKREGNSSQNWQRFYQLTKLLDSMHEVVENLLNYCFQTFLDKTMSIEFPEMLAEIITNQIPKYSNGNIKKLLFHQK
Procedure, shortened: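 Cells: GR-bla HeLa, endogenous GR with stably integrated GRE-beta-lactamase reporter. Treatment 18 h, 37 C, compounds delivered in DMSO. Detection via LiveBLAzer B/G FRET substrate, 2 h RT, fluorescence intensity.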

[17] = target: Glucocorticoid receptor (Homo sapiens) (UniProt P04150); assay: qHTS assay to identify small molecule antagonists of the glucocorticoid receptor (GR) signaling pathway (AID 720692; active means well fitted inhibition curve with a large enough effect in the signal ratio in the repeat runs, not every such curve was filed as active; the % refers to the signal ratio)
Procedure, shortened: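 Quantitative HTS in antagonist format: HeLa cells expressing endogenous GR and a stably integrated GRE-bla reporter, stimulated with 5 nM dexamethasone (final) alongside test compounds for 18 h.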

[18] = qHTS assay to test for compound auto fluorescence at 535 nm (green) in HEK293 cell free culture (AID 720682)
Procedure, shortened: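 DMEM + 10% FBS, cell-free; cpd or DMSO pinned in; Ex485/Em535 read; output as fluorescein-equivalent signal.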

[19] = qHTS assay for small molecule agonists of the p53 signaling pathway - cell viability (AID 651633; calls by dose curve;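 further: p53RE-bla HCT reporter cells with a stable beta-lactamase p53 reporter; series mostly up to about 83 µM; nearly all actives have a fitted effect of over 30% in size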)
Procedure, shortened: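 p53RE-bla cells were treated with compound for 16 hours at 37 C. Cytotoxicity was then measured as CellTiter-Glo luminescence after 30 min at room temperature.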

| SMILES | Potency [1] | Potency [2] | Potency [3] | Potency [4] | outcome [5] | outcome [6] | outcome [7] | outcome [8] | outcome [9] | outcome [10] | outcome [11] | outcome [12] | outcome [13] | outcome [14] | outcome [15] | Potency [16] | Potency [17] | outcome [18] | outcome [19] |
| --- | --- | --- | --- | --- | --- | --- | --- | --- | --- | --- | --- | --- | --- | --- | --- | --- | --- | --- | --- |
| C[C@H](NC(CCc1ccccc1)C(=O)O)C(=O)N1CCC[C@H]1C(=O)O (stereo not given in full) | inactive | inactive | inactive | inactive | inactive | inactive | inactive | inactive | inactive | inactive | inactive | inactive | inactive | inactive | inactive | inactive | inactive | – | – |
| NCCc1cnc[nH]1 | – | inactive | inactive | – | inactive | inactive | inactive | inactive | inactive | inactive | inactive | inactive | inactive | inactive | inactive | – | – | inactive | – |
| CC(C)NC(=O)NC(C)C | inactive | inactive | inactive | – | – | – | inactive | inactive | inactive | inactive | inactive | inactive | inactive | inactive | inactive | inactive | – | inactive | inactive |
| Cc1[nH]c(=O)c(C#N)cc1-c1ccc2nccn2c1 | inactive | inactive | inactive | – | inactive | inactive | inactive | inactive | inactive | inactive | inactive | inactive | inactive | inactive | inactive | inactive | inactive | inactive | inactive |
| COCCCOCCCOC | inactive | inactive | inactive | inactive | – | inactive | inactive | inactive | inactive | inactive | inactive | inactive | inactive | – | inactive | – | – | inactive | inactive |
| CC(=O)OCC(=O)[C@@]1(O)CC[C@H]2[C@@H]3CCC4=CC(=O)CC[C@]4(C)[C@H]3C(=O)C[C@@]21C | inactive | inactive | inactive | – | inactive | inactive | inactive | – | inactive | inactive | inactive | inactive | inactive | inactive | inactive | – | – | – | inactive |
| CC(C)(c1ccc(O)cc1)c1ccc(O)cc1 | inactive | inactive | inactive | 6.78 µM (active) and 5.54 µM (active) | – | inactive | inactive | – | inactive | inactive | inactive | inactive | inactive | inactive | inactive | – | – | inactive | – |
| CC(=O)CC(C)C | inactive | inactive | inactive | inactive | inactive | inactive | inactive | inactive | inactive | inactive | inactive | inactive | inactive | inactive | inactive | inactive | inactive | inactive | – |
| CCC=O | inactive | inactive | inactive | – | inactive | inactive | inactive | – | inactive | inactive | inactive | inactive | inactive | inactive | inactive | – | – | inactive | inactive |
| Cc1nc2c([nH]1)c(=O)n(C)c(=O)n2Cc1ccco1 | inactive | inactive | inactive | inactive | – | inactive | inactive | inactive | inactive | inactive | inactive | inactive | inactive | inactive | inactive | inactive | – | inactive | – |
| CCOc1ccc(C(=O)OCCN(CC)CC)cc1 | inactive | inactive | inactive | – | inactive | – | inactive | – | inactive | inactive | inactive | inactive | inactive | – | inactive | – | – | inactive | inactive |
| O=C(O)CN(CCOCCOCCN(CC(=O)O)CC(=O)O)CC(=O)O | inactive | inactive | inactive | – | inactive | inactive | inactive | – | inactive | inactive | inactive | inactive | inactive | inactive | inactive | inactive | inactive | – | inactive |
| CCCCCCCCCCCCCCCCC | inactive | inactive | inactive | inactive | inactive | inactive | inactive | inactive | inactive | inactive | inactive | inactive | inactive | – | inactive | inactive | inactive | inactive | – |
| CCOC(=O)CC(C)=O | – | inactive | inactive | – | inactive | inactive | inactive | inactive | inactive | inactive | inactive | inactive | inactive | inactive | inactive | – | – | inactive | – |
| CN1C(=O)N(C)C(O)C1O (stereo not given) | inactive | inactive | inactive | – | inactive | inactive | inactive | inactive | inactive | inactive | inactive | inactive | inactive | inactive | inactive | inactive | inactive | inactive | inactive |
| Cc1c(O)cccc1O | inactive | inactive | inactive | inactive | inactive | inactive | inactive | inactive | inactive | inactive | inactive | inactive | inactive | inactive | inactive | – | – | inactive | – |
